Test results published in ChEMBL document CHEMBL4296182, “CO-ADD screening of NIH NCI Diversity Set V”.
For part of these data: Measured potencies and affinities stand elsewhere.

Legend:
Staphylococcus aureus = assay: Antibacterial activity against Staphylococcus aureus MRSA ATCC 43300 (CO-ADD:GP_020); MIC in CAMBH media using NBS plates, by Resazurin F(560/590); format: functional; settings: Concentration 20 uM, ASSAY_TEST Inhibition of Bacterial Growth, detection method Resazurin, Fluorescence (ex560/em590), MEDIA CAMHB, plate type 384well, CORNING #3640, time 18 hr
Acinetobacter baumannii = assay: Antibacterial activity against Acinetobacter baumannii ATCC 19606 (CO-ADD:GN_034); MIC in CAMBH media using NBS plates, by Resazurin F(560/590); format: functional; settings: Concentration 20 uM, ASSAY_TEST Inhibition of Bacterial Growth, detection method Resazurin, Fluorescence (ex560/em590), MEDIA CAMHB, plate type 384well, CORNING #3640, time 18 hr
Escherichia coli = assay: Antibacterial activity against Escherichia coli ATCC 25922 (CO-ADD:GN_001); MIC in CAMBH media using NBS plates, by Resazurin F(560/590); format: functional; settings: Concentration 20 uM, ASSAY_TEST Inhibition of Bacterial Growth, detection method Resazurin, Fluorescence (ex560/em590), MEDIA CAMHB, plate type 384well, CORNING #3640, time 18 hr
Klebsiella pneumoniae = settings: Concentration 20 uM; ASSAY_TEST Inhibition of Bacterial Growth; detection method Absorption (OD600); MEDIA CAMHB; plate type 384well; NBS; CORNING #3640; time 18 hr
Candida albicans = settings: 20 µM
Cryptococcus neoformans = settings: Concentration 20 uM; ASSAY_TEST Inhibition of Fungal Growth; detection method Resazurin; Absorption (OD600-OD570); plate type 384well; NBS; CORNING #3640

SMILES | Inhibition (Staphylococcus aureus) [%] | Inhibition (Acinetobacter baumannii) [%] | Inhibition (Escherichia coli) [%] | Inhibition (Klebsiella pneumoniae) [%] | Inhibition (Candida albicans) [%] | Inhibition (Cryptococcus neoformans) [%]
Cn1nc(NC(=O)C(F)(F)F)c2ncc(-c3ccc(Cl)cc3)nc21 | 20.42 | 13.75 | 1.31 | 13.33 | 2.95 | -3.57
COc1cc2c(c(OC)c1O)C(=O)CO2 | -11.73 | -8.29 | -0.75 | 1.47 | 3.59 | -3.51
Cc1ccc(NC(=O)NNC(=O)CSC2CCc3ccccc32)c(C)c1 (centres undefined) | 19.06 | 5.57 | 0.84 | 5.08 | 2.67 | -10.98
CCOC(=O)C1=C(N)N=C(N)C1=Nc1ccc(OC)cc1 | 10.45 | -11.35 | 6.73 | 4.94 | -1.95 | -7.84
Cn1ncc2c(Nc3ccc(Br)cc3)nc(Nc3ccc(Br)cc3)nc21 | 3.19 | -7.92 | 12.54 | 2.31 | -0.11 | -3.38
Cc1ccn2c(C(C)O)nnc2c1 (centres undefined) | 16.33 | -15.76 | 12.13 | 2.31 | -1.79 | -15.94
Clc1nnc2c3ccccc3ccn12 | -3.22 | 2.03 | 3.3 | 8.71 | 1.01 | -9.43
Oc1ccc(/C=C\c2cnccn2)cc1 | 3.99 | -7.27 | 16.94 | 16.23 | 1.24 | -11.21
O=C(COc1ccc([N+](=O)[O-])cc1Cl)N1CCOCC1 | 2.54 | 4.52 | 6.72 | 6.01 | -1.21 | -16.6
CCC1=C(c2ccc(OC)cc2)CCC(C(=O)O)C1C (centres undefined) | 20.78 | 6.76 | -4.91 | 12.8 | 12.4 | -6.31
N=C(N)NC(=N)Nc1ccc(O)cc1 | 11.3 | -14.34 | 13.43 | 0.41 | 0.07 | -11.16
CC1(C)CCCC2(C)C(OCCO)=CC(=O)C=C12 (centres undefined) | 7.52 | 8.39 | 0.39 | 20.08 | 2.7 | -10.94
COCC(=O)OC1CCn2c1nc1c2C(=O)C(C)=C(NC(C)=O)C1=O (centres undefined) | 9.15 | 12.44 | -2.53 | 8.02 | -3.01 | -13.92
CCOC(=O)Nc1ccc2nc(Sc3ccc(Cl)cc3)sc2c1 | 12.84 | 1.81 | -1.5 | 17.17 | 10.2 | -3.93
Cc1c2cnccc2c(C)c2c1c1ccccc1n2CCOC(=O)c1ccccc1 | -1.71 | 14.72 | 4.49 | 5.61 | 22.1 | -19.42
O=C1/C(=N\c2cccc(Cl)c2)CC(c2ccc(Cl)cc2)N1c1cccc(Cl)c1 (centres undefined) | 20.38 | -11.7 | 10.42 | 18.13 | -2.19 | -8.61
CC(=O)Nc1cc(NC(C)=O)ncn1 | 12.16 | -10.63 | 12.12 | 16.66 | 3.12 | -1.27
C(=N\n1cnnc1)/c1ccc2c(c1)CCC2 | 10.16 | -8.61 | 2.79 | 9.91 | 12.8 | -5.02
CCOC(=O)Nc1csnn1 | 13.65 | -5.72 | 13.49 | 14.72 | 5.16 | -5.84
